The supplement of paper PMC10849652
Of roughly 7,900 targets only a part is listed; those with a hit were picked by preference. About 0.6% of all pairs of compound and target were hits.

Legend:
Assay in all cases: log2 fold change, soluble protein after heating vs DMSO (PISA); higher = thermal stabilisation; K562 cells, 10 uM, 30 min; active = over 0.2 and 3.5 SD of the protein, either way, in both replicates (recomputed)
[1] = compound: C1=CC=C(C=C1)[C@H](COC2=CC3=C(C=C2)NC(=O)N3)NC(=O)C4=CC=CN(C4=O)CC5=CC(=C(C=C5)F)F
In short: (§1)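 Quantification of soluble protein used TMTpro 16plex LC-MS/MS, with channel sums equalised. Samples were the supernatant after 21,000xg for 90 min of pooled aliquots from K562 cells (2×10^6 cells/mL) treated with 10 μM compound for 30 min, heated for 3 min over 48°C-58°C, and extracted in PBS with 0.5% NP-40 at 4°C. Values, from duplicates, describe thermal stability against control samples on a log2 fold-change scale.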

[2] = compound: CC1=C(SC2=C1C(=N[C@H](C3=NN=C(N32)C)CC(=O)N)C4=CC=C(C=C4)Cl)C
In short: as §1

[3] = compound: CC1=C2C(=CC=C1)N=C(N(C2=O)C3=CC=CC=C3C)CN4C=NC5=C(N=CN=C54)N
In short: as §1

[4] = compound: Cc1sc2c(c1C)C(c1ccc(Cl)cc1)=N[C@@H](CC(=O)OC(C)(C)C)c1nnc(C)n1-2
In short: as §1

[5] = compound: c1ccc([C@@H]2C[C@H]2NC2CCNCC2)cc1
In short: as §1

Measured: log2 fold change

NA, A0A0B4J2A0
inactive: [1] -0.035 | [2] -0.005 | [3] 0.015 | [4] -0.097 | [5] -0.007

NCOA7 (UniProt Q8NI08)
inactive: [1] 0.03 | [2] 0.093 | [3] 0.036 | [4] 0.016 | [5] -0.058

NDUFA12 (UniProt Q9UI09)
Sequence of UniProt Q9UI09 (Q9UI09 whole entry, looked up): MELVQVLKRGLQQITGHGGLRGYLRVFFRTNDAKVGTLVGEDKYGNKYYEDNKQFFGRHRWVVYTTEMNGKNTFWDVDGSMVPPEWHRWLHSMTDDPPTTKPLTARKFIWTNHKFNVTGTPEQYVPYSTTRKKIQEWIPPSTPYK
inactive: [1] -0.046 | [2] 0.126 | [3] 0.145 | [4] -0.086 | [5] -0.051

NA isoform 3 (UniProt Q4G0T1)
Sequence of UniProt Q4G0T1 (Q4G0T1 whole entry, looked up): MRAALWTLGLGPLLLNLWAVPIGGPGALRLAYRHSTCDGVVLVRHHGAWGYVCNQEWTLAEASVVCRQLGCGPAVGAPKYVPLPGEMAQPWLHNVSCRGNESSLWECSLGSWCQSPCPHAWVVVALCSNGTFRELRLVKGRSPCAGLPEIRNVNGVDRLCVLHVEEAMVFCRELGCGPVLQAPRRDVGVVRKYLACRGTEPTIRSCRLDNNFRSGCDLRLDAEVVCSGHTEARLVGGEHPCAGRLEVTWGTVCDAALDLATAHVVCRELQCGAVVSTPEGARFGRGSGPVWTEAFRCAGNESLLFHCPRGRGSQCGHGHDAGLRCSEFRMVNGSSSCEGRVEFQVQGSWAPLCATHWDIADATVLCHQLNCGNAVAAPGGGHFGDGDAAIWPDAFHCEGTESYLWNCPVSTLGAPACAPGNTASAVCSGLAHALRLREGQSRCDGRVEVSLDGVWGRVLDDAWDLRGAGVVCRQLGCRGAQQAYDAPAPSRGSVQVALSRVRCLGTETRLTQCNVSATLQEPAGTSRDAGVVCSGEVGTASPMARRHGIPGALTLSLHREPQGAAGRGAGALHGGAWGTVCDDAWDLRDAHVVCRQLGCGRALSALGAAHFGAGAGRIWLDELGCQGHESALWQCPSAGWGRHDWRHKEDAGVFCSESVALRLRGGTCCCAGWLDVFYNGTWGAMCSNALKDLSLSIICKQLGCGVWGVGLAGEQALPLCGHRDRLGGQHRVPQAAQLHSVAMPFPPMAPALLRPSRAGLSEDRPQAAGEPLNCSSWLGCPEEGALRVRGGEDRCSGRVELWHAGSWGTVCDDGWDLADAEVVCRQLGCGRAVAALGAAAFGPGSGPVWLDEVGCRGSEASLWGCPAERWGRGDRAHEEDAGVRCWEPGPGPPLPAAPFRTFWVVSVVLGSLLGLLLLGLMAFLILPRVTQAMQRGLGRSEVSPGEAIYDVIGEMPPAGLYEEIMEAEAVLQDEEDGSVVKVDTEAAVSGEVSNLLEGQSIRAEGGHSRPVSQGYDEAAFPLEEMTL
inactive: [1] 0.161 | [2] -0.017 | [3] 0.026 | [4] 0.024 | [5] -0.126

NOL7 (UniProt Q9UMY1)
inactive: [1] 0.168 | [2] -0.221 | [3] -0.265 | [4] 0.188 | [5] 0.057

NDUFS8 (UniProt O00217)
inactive: [1] -0.049 | [2] 0.1 | [3] 0.082 | [4] -0.023 | [5] -0.02

NFX1 (UniProt Q12986)
Sequence of UniProt Q12986 (Q12986 whole entry, looked up): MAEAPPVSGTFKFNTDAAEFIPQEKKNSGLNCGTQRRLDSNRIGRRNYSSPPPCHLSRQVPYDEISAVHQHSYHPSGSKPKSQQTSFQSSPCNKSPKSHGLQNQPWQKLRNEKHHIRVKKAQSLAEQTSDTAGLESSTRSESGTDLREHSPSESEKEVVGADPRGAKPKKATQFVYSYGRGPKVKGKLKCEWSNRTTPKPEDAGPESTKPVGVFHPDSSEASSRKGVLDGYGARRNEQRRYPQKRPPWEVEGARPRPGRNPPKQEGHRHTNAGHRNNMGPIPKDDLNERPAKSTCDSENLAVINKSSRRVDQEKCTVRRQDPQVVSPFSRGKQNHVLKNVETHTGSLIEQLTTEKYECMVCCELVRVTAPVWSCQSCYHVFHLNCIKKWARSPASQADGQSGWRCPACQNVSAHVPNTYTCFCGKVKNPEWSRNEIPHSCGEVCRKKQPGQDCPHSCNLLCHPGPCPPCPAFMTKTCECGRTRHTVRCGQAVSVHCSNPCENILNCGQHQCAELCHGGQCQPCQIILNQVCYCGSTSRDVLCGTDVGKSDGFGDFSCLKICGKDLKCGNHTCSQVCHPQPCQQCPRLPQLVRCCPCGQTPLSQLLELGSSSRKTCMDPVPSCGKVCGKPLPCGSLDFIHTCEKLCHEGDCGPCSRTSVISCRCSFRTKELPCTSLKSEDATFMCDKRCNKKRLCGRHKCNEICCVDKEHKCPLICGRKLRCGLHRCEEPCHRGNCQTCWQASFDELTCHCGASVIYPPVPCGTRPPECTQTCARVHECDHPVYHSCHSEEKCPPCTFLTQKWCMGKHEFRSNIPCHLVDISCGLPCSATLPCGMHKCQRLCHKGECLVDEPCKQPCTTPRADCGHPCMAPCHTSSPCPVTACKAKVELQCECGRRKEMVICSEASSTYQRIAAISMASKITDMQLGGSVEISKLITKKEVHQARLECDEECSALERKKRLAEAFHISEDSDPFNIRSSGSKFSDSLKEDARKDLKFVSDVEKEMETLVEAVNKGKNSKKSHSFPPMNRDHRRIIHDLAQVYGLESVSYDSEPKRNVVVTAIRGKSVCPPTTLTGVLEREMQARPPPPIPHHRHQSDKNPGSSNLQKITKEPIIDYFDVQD
inactive: [1] -0.011 | [2] -0.161 | [3] -0.068 | [4] 0.115 | [5] -0.163

PAAF1 (UniProt Q9BRP4)
inactive: [1] -0.012 | [2] 0.043 | [3] 0.076 | [4] -0.014 | [5] 0.008

PAK1 isoform 2 (UniProt Q13153)
inactive: [1] -0.152 | [2] 0.097 | [3] -0.113 | [4] -0.02 | [5] -0.092

NOP2 isoform 4 (UniProt P46087)
inactive: [1] 0.184 | [2] -0.494 | [3] -0.694 | [4] 0.409 | [5] -0.009

NSMCE2 (UniProt Q96MF7)
inactive: [1] 0.074 | [2] 0.031 | [3] 0.075 | [4] 0.004 | [5] -0.017

MRPS10 (UniProt P82664)
inactive: [1] -0.019 | [2] -0.102 | [3] 0.065 | [4] 0.132 | [5] 0.025

OSBPL8 (UniProt Q9BZF1)
inactive: [1] -0.051 | [2] -0.071 | [3] 0.007 | [4] -0.018 | [5] -0.002

MSH2 (UniProt P43246)
inactive: [1] -0.041 | [2] 0.051 | [3] 0.105 | [4] -0.037 | [5] 0.01

NME1 isoform 2 (UniProt P15531)
inactive: [1] 0.095 | [2] 0.142 | [3] 0.069 | [4] 0.033 | [5] -0.108

NMRAL1 (UniProt Q9HBL8)
Sequence of UniProt Q9HBL8 (Q9HBL8 whole entry, looked up): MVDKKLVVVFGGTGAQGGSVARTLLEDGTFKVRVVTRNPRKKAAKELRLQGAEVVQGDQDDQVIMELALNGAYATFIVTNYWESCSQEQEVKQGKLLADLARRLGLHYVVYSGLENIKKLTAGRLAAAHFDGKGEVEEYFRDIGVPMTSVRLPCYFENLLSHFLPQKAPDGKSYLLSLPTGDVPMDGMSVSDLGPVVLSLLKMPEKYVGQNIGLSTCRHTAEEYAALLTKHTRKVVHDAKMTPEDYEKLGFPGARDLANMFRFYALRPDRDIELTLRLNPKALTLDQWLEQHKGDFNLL
inactive: [1] -0.12 | [2] -0.017 | [3] 0.025 | [4] -0.139 | [5] -0.094

NIPSNAP2 (UniProt O75323)
inactive: [1] -0.038 | [2] 0.008 | [3] 0.036 | [4] -0.019 | [5] -0.051

NBN (UniProt O60934)
inactive: [1] 0.002 | [2] 0.032 | [3] 0.036 | [4] -0.004 | [5] -0.001

MITD1 (UniProt Q8WV92)
Sequence of UniProt Q8WV92 (Q8WV92 whole entry, looked up): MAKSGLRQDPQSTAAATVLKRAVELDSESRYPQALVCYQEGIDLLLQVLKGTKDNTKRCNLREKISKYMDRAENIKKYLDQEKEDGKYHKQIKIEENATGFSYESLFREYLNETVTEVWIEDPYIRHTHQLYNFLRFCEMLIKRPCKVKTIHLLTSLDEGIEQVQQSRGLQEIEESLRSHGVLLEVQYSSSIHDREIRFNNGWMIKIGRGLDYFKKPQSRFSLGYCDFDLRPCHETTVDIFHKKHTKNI
inactive: [1] -0.058 | [2] 0.022 | [3] -0.326 | [4] 0.045 | [5] 0.06

NDUFS7 (UniProt O75251)
inactive: [1] 0 | [2] 0.062 | [3] 0.015 | [4] -0.051 | [5] -0.022

NT5DC1 (UniProt Q5TFE4)
Sequence of UniProt Q5TFE4 (Q5TFE4 whole entry, looked up): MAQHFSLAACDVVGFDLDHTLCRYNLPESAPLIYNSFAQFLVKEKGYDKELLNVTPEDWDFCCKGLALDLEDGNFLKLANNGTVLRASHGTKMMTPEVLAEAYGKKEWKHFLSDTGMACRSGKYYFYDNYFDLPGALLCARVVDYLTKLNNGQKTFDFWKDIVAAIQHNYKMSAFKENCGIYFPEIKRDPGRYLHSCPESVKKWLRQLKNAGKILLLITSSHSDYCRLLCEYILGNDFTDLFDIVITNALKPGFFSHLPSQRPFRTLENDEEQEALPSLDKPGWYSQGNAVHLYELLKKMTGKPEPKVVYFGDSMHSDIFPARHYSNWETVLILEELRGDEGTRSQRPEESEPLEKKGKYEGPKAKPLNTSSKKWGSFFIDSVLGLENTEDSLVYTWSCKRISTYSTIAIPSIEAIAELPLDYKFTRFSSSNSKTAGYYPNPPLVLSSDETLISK
inactive: [1] -0.036 | [2] 0.075 | [3] 0.006 | [4] 0.021 | [5] 0.011

NUMB (UniProt P49757)
inactive: [1] 0 | [2] 0.035 | [3] 0.046 | [4] 0.023 | [5] -0.009

NDUFS4 (UniProt O43181)
inactive: [1] 0.078 | [2] -0.04 | [3] -0.096 | [4] 0.093 | [5] 0.086

MRPS35 (UniProt P82673)
inactive: [1] -0.011 | [2] -0.03 | [3] -0.033 | [4] 0.143 | [5] -0.004

OGFOD1 (UniProt Q8N543)
inactive: [1] -0.02 | [2] 0.047 | [3] 0.041 | [4] -0.015 | [5] -0.007

MXRA7 (UniProt P84157)
Sequence of UniProt P84157 (P84157 whole entry, looked up): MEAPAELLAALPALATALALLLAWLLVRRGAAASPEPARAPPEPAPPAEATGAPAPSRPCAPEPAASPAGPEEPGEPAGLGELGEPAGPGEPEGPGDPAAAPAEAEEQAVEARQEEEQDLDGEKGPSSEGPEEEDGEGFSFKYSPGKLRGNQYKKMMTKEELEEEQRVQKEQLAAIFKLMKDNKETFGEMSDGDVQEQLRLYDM
inactive: [1] 0.008 | [2] 0.167 | [3] 0.293 | [4] 0.002 | [5] 0.024

NME2P1 (UniProt O60361)
inactive: [1] -0.171 | [2] 0.079 | [3] 0.063 | [4] 0.082 | [5] -0.004

NCOR1 (UniProt O75376)
inactive: [1] -0.102 | [2] 0.06 | [3] 0.002 | [4] 0.016 | [5] -0.111

MRPS2 (UniProt Q9Y399)
inactive: [1] -0.084 | [2] 0.147 | [3] -0.042 | [4] 0.079 | [5] 0.003

NOP58 (UniProt Q9Y2X3)
inactive: [1] 0.039 | [2] -0.151 | [3] -0.063 | [4] 0.068 | [5] 0.031

MYLK (UniProt Q15746)
inactive: [1] -0.08 | [2] -0.053 | [3] 0.096 | [4] 0.118 | [5] -0.21

NME7 (UniProt Q9Y5B8)
Sequence of UniProt Q9Y5B8 (Q9Y5B8 whole entry, looked up): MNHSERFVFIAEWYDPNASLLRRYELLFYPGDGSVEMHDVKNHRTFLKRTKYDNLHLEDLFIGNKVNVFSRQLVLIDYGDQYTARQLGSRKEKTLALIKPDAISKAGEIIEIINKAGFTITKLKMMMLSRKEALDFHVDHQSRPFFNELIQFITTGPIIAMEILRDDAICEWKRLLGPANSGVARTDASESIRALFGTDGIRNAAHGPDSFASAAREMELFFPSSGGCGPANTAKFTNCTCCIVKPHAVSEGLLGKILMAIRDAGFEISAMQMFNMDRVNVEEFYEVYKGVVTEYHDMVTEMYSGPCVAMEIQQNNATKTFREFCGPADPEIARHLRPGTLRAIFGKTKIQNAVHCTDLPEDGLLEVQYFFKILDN
inactive: [1] -0.112 | [2] 0.098 | [3] 0.175 | [4] 0.096 | [5] -0.038

NAT14 (UniProt Q8WUY8)
inactive: [1] -0.059 | [2] 0.055 | [3] -0.087 | [4] 0.043 | [5] -0.047

MNAT1 (UniProt P51948)
inactive: [1] 0.011 | [2] 0.088 | [3] 0.005 | [4] 0.033 | [5] 0.068

NEDD4 isoform 4 (UniProt P46934)
inactive: [1] -0.006 | [2] 0.103 | [3] 0.081 | [4] 0.002 | [5] -0.007

MKRN2 (UniProt Q9H000)
inactive: [1] 0.029 | [2] 0.046 | [3] 0.143 | [4] 0.122 | [5] -0.017

PAFAH1B3 (UniProt Q15102)
inactive: [1] -0.076 | [2] 0.139 | [3] 0.128 | [4] -0.132 | [5] -0.096

OGFR (UniProt Q9NZT2)
inactive: [1] -0.016 | [2] -0.057 | [3] 0.016 | [4] 0.095 | [5] -0.046

NDUFA7 (UniProt O95182)
inactive: [1] 0.007 | [2] 0.002 | [3] 0.007 | [4] 0.008 | [5] 0.034

OXSR1 (UniProt O95747)
inactive: [1] -0.039 | [2] 0.048 | [3] 0.096 | [4] -0.003 | [5] -0.03

NUP85 (UniProt Q9BW27)
inactive: [1] -0.009 | [2] -0.018 | [3] 0.042 | [4] -0.004 | [5] 0.019

NUDT1 (UniProt P36639)
inactive: [1] 0.556 | [2] -0.043 | [3] 0.048 | [4] -0.137 | [5] 0.038

OSBP (UniProt P22059)
inactive: [1] 0.015 | [2] 0.084 | [3] 0.076 | [4] -0.002 | [5] 0.031

OXA1L (UniProt Q15070)
inactive: [1] 0.014 | [2] -0.01 | [3] 0.018 | [4] 0 | [5] 0.009

MRPL34 (UniProt Q9BQ48)
inactive: [1] 0 | [2] -0.154 | [3] -0.073 | [4] 0.058 | [5] -0.051

MTHFD1, A0A384N5Y3
Sequence of MTHFD1, A0A384N5Y3 (A0A384N5Y3 whole entry, looked up): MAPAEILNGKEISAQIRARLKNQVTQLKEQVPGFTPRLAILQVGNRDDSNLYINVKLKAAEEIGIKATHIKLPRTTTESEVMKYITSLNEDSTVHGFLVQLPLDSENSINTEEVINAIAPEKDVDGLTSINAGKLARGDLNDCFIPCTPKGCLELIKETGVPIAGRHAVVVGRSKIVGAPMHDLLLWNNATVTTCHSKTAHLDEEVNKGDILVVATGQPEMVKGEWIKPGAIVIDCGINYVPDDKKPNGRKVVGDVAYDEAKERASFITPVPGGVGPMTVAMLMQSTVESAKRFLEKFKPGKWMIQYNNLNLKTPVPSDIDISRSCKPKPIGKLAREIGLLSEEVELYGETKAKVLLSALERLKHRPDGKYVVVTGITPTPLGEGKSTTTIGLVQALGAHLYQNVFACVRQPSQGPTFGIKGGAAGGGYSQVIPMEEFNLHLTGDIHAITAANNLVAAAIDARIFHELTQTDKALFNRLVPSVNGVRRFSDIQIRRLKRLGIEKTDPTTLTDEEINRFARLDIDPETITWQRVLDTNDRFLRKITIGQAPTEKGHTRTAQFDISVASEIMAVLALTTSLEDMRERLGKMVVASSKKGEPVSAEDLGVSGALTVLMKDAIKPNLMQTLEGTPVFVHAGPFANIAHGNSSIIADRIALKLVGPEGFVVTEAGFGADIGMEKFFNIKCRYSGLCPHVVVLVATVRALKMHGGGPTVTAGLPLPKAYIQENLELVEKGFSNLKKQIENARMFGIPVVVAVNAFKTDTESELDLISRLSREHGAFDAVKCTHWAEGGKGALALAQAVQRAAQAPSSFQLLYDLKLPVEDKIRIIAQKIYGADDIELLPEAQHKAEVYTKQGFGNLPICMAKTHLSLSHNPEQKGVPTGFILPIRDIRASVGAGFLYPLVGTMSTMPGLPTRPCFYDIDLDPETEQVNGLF
inactive: [1] -0.063 | [2] 0.138 | [3] -0.022 | [4] -0.002 | [5] -0.113

MUL1 (UniProt Q969V5)
inactive: [1] -0.002 | [2] 0.006 | [3] 0.044 | [4] -0.107 | [5] 0.02

NUP107 (UniProt P57740)
inactive: [1] -0.02 | [2] -0.043 | [3] 0.051 | [4] 0.052 | [5] 0.025

NMU (UniProt P48645)
inactive: [1] -0.109 | [2] 0.008 | [3] -0.03 | [4] 0.066 | [5] -0.086

MPHOSPH10 (UniProt O00566)
inactive: [1] 0.023 | [2] -0.279 | [3] -0.206 | [4] 0.094 | [5] -0.024

NPC1 (UniProt O15118)
inactive: [1] -0.034 | [2] -0.038 | [3] -0.017 | [4] 0.009 | [5] 0.049

NDUFB8 (UniProt O95169)
Sequence of UniProt O95169 (O95169 whole entry, looked up): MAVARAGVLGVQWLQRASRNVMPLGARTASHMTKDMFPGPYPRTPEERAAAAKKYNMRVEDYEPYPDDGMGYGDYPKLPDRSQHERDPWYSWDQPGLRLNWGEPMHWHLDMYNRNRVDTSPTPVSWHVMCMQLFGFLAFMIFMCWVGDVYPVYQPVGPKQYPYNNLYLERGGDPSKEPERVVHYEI
inactive: [1] 0.049 | [2] 0.045 | [3] 0.02 | [4] -0.002 | [5] 0.089

MSTO1 (UniProt Q9BUK6)
inactive: [1] -0.041 | [2] 0.046 | [3] 0.002 | [4] -0.005 | [5] -0.071
